# Entries with a potency or affinity are not part of this list. Activity calls are given as the source filed them. No rule for the calls is given here.
# Assay: mammalian cell viability reduction – secondary assay, cytotoxicity control for West Nile virus antiviral project, dose response (AID 1650)
# Details: Mammalian host cell viability, cytotoxicity counter-screen; series mostly up to 10 µM
row,Compound,outcome
1,CN1CCN(CCNC(=O)c2ccc3nc(-c4ccc(F)cc4)c(-c4ccc(F)cc4)nc3c2)CC1,inactive
2,CCOC(=O)c1nn(-c2ccccc2)c2nc(-c3ccc(OC)cc3)c(C#N)c(=O)n12,inactive
3,O=C1OC(N2CCN(Cc3ccccc3)CC2)c2ccccc21 (stereo not given),inactive
4,Cc1coc(NC(=O)CSc2nc(-c3ccncc3)cc(C(F)(F)F)c2C#N)n1,inactive
5,O=c1[nH]c2ccc(Cl)cc2c(-c2ccccc2)c1N1CCN(CCO)CC1,inactive
6,O=[N+]([O-])c1cc(-c2nnc(Nc3ccc(O)cc3)c3ccccc23)ccc1N1CCOCC1,inactive
7,CN1CCN(C(=O)CCN2C(=O)/C(=C/c3ccccc3Cl)SC2=S)CC1,inactive
8,COC(=O)c1ccc(/C=C2/SC(=S)N(CCCC(=O)Nc3ccc(O)cc3)C2=O)cc1,inactive
9,CCn1nc(C)c(CN2CCc3c([nH]c4ccccc34)C2c2ccc(F)c(OC)c2)c1C (stereo not given),inactive
10,C=CCN=C1CC(C)(C)CC(=O)/C1=C(/O)CCC(=O)OC,inactive
11,CCCN(CCC)CCCNC(=S)Nc1ccc2nc(N3CCCC3)cc(C)c2c1,inactive
12,CCC1CCCCN1CCCNC(=O)c1ccc(/C=C2/Sc3ccccc3NC2=O)cc1 (stereo not given),inactive
13,CCOC(=O)c1sc(NC(=O)Nc2ccccc2)cc1C,inactive
14,O=[N+]([O-])c1cncc([N+](=O)[O-])c1Nc1cccc(O)c1,inactive
15,CCOC(=O)c1[nH]c2ccccc2c1NC(=O)CC(C)(C)C,inactive
16,Cc1oc(-c2ccccc2Cl)[n+]([O-])c1C,inactive
17,CC(=O)OCC1O[C@@H](O[C@@H]2C[C@H]3C(C)(C)[C@H](OC(C)=O)CC[C@]3(C)[C@H]3CC[C@]45C[C@]4(CC[C@H]5[C@@H](C)C[C@@H](O)[C@H](O)C(C)(C)O)[C@@]32C)[C@H](O)[C@@H](O)[C@@H]1O (stereo not given in full),inactive
18,Cc1cc(C)c(NC(=O)Cn2nnc(C(=O)Nc3ccc(F)cc3F)c2N)c(C)c1,inactive
19,COc1c(O)ccc2c1CN1CCc3cc4c(cc3C1C2)OCO4 (stereo not given),inactive
20,CC(C)N1CCc2c(sc(NC(=O)c3ccc(C(=O)c4ccccc4)cc3)c2C(N)=O)C1,inactive

row,Compound,outcome
1,CCn1cc(CNCc2cn(C)nc2-c2ccc(C3CCCCC3)cc2)cn1,inactive
2,CC(/C=N/Nc1nc(N2CCCCC2)nc(N2CCCCC2)n1)=C\c1ccccc1,inactive
3,CCOc1c2ccoc2nc2c(OC)c(OC)ccc12,inactive
4,CCOc1ccc(C(=O)CCC(=O)O)cc1,inactive
5,CC(=O)OCCCNc1cc(Sc2ccc(C)cc2)c2nonc2c1[N+](=O)[O-],inactive
6,Cc1ccc(-n2c(O)c(C=Nc3ccc4c(c3)OCO4)c3ccccc3c2=O)cc1C,inactive
7,COc1ccc(CNCCC(c2ccc(OC(C)C)cc2)c2ccccc2OC)cc1OC (stereo not given),inactive
8,O=c1c(O[C@@H]2O[C@H](CO)[C@@H](O)[C@H](O)[C@H]2O)c(-c2ccc(O)c(O)c2)oc2cc(O)cc(O)c12,inactive
9,Cc1cc(N2CCN(C)CC2)nc2ccc(NC(=S)N3CCN(c4ccccn4)CC3)cc12,inactive
10,O=C(c1cccc(S(=O)(=O)N2CCOCC2)c1)N1CCOCC1,inactive
11,CCCC12CN3CC(C)(CN(C1)C3c1ccc(OC(C)C)cc1)C2=O (stereo not given),inactive
12,CN(C)CCCN(C(=O)c1ccc(S(=O)(=O)N2CCCc3ccccc32)cc1)c1nc2ccc(F)cc2s1,inactive
13,CCc1ccc(-c2cc3c(=O)n(CC(=O)NCCCN4CCN(CC)CC4)nc(C)n3n2)cc1,inactive
14,CC(=O)Oc1ccc(-c2ccc(C(=O)OCC(=O)N(C)CC(=O)Nc3ccccc3Cl)cc2)cc1,inactive
15,O=C(NCCC1=CCCCC1)c1coc(=O)c(Br)c1,inactive
16,CCCN1CCN(CCCNC(=O)c2cc3c(s2)-c2ccccc2OC3)CC1,inactive
17,CCN(CC)CCCNc1oc(-c2cccc(Cl)c2)nc1C#N,inactive
18,COC1(OC)C=CC(=O)C=C1NC(=O)c1ccccc1OC(C)=O,inactive
19,COc1ccccc1NC(=O)N1CCn2c(nc3ccccc32)C1,inactive
20,COc1ccc(-c2csc(NC3OC(=O)c4ccccc43)n2)cc1 (stereo not given),inactive
